This excerpt belongs to a sample that is enriched for hits.
Pf Dd2 inh = Plasmodium falciparum Dd2 growth inhibition; P. falciparum Dd2 growth, SYBR Green, 72 h; Potency, µM (doses to about 28.9 µM), inactives show at the highest dose activity, negative = inhibition, hits mostly inhibitors; 120,000 tested, 4.3% active; active means well fitted inhibition curve with a large enough effect;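 further: plate controls were DMSO vehicle for no effect and reference drug for full effect; nearly all actives have a fitted effect of over 65% in size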
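Readout: SYBR Green fluorescence, 485 nm excitation, 535 nm emission, after ~16 h lysis at 37C. Before that, Dd2-infected red cells (2.5% hematocrit) grew 72 h with compound, 29 uM top final concentration.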
Numbers without * were called inactive; i = inactive; [ ] = remark or other dose. Potency means the concentration at half of the fitted maximal effect.

SMILES	Pf Dd2 inh
OC(c1cccc(C(F)(F)F)c1)c1nc(Nc2ccc(F)cc2F)n[nH]1 (stereo unspecified)	i
COc1cccc(CNC(=O)CCC2CCN(C(=O)c3ccccc3)CC2)c1	-12%
Cc1c(Cl)cccc1NC(=O)Cn1cccc1-c1nc(-c2ccc(F)cc2)no1	87%
O=C(NCCCN1CCCCC1)c1ccc2c(c1)sc1nc(-c3ccc(F)cc3)cn12	2.8µM*
O=C(c1c(F)cccc1F)N1CCCC2(C1)NC(=O)N(Cc1cccc(Cl)c1)C2=O (stereo unspecified)	39%
O[C@H]1[C@H](NCc2ccncc2)[C@H]2CO[C@H](O2)[C@@H]1N1CCC(Cc2ccccc2)CC1	i
O=C(C1CCCC1)N1CC2(CCN(Cc3ccccn3)CC2)Cc2ccccc21	10µM*
CCN(CC)Cc1ccc2c(c1)CN(C(=O)c1ccsc1)CCO2	-24%
O=C(NC1CCCN(c2cc(-c3ccc(F)cc3)[nH]n2)C1)c1ccoc1 (stereo unspecified)	i
COc1ccccc1-c1nc(C(=O)N(C)C)n2ccncc12	3%
COc1ccc(-c2noc(CCC(=O)Nc3ccc(C(F)(F)F)cc3)n2)cc1	-16%
COCCCNC(=O)N1C[C@@H](Oc2ccccc2)C[C@H]1C(=O)N1CCOCC1	16%
CNC(=O)C1CCN(C(=O)N2CC(C)Oc3ccc(C)cc32)CC1 (stereo unspecified)	-7%
O=C(CCNc1c(-c2ccccc2)nc2cnccn12)N1CCCC1	-25%
COCCN1CC(CO)C2(CCN(C(=O)c3ccccc3)CC2)C1 (stereo unspecified)	-7%
COc1ccc(S(=O)(=O)N2CCC(c3nnc(-c4ccccc4C)o3)CC2)c(OC)c1	-12%
COc1cccc(NC(=O)COc2ccc(-c3nnc4n3CCCC4)cc2)c1	2.8µM*
Cc1nc2c(c(-c3ccc(Cl)cc3)n1)CCN(C(=O)c1ccccc1)CC2	-17%
O=C(C1CCC1)N1CCn2c(nnc2[C@@H]2C[C@@H](O)CN2Cc2ccccc2)C1	-15%
O=C([C@@H]1C[C@H](F)CN1C(=O)NCc1ccccc1)N1CCCCC1	9%
COC(=O)CSc1nnc2n(-c3ccccc3)c(=O)c3c4c(sc3n12)COC(C(C)C)C4 (stereo unspecified)	34%
COc1cccc(NC(=O)c2sc3nc(C)c(C(=O)Nc4ccc(C)cc4C)c(-c4ccccc4Cl)c3c2N)c1	1µM*
CC(C)(C)OC(=O)N1CCC(c2c(C(=O)N3CCCCC3)cnn2-c2ccc(F)cc2)CC1	3%
O=c1ncn(CC2CC2)c2ccc(N3CCC(c4ccccc4)CC3)nc12	-17%[44.1 µM]
COc1cccc(CNC(=O)Cn2cc3c(n2)-c2c(oc(C(=O)N4CCCC4)c2C)CC3)c1	-24%
SMILES	Pf Dd2 inh
O=C(O)C1(CCc2ccccc2)CCCN(c2ncnc3nc[nH]c23)C1 (stereo unspecified)	-12%
Cc1ccc(OC2CN(C(=O)c3ccc(F)cc3)C2)cc1C	-30%[44.1 µM]
CCCN(CCC)CCCNC(=O)c1cc2c(=O)[nH]c3ccccc3c2n1C	i
CCOc1ccc(NC(=O)NCCCN2CCN(c3ccc(F)cc3)CC2)cc1	i
O=C(Nc1cccc(-c2ccco2)c1)C1CCN(C(=O)NCc2ccco2)CC1	i
CCC1CCc2nc3sc(C(=O)Nc4ccc(F)c(Cl)c4)c(N)c3cc2C1 (stereo unspecified)	-7%
COc1ccccc1-c1cc2c(nc1OC)nc(CC1CC1)n2C	13µM*
CC(C)c1ccc(NC(=O)c2cc(S(=O)(=O)NC3CCCCC3)ccc2F)cc1	7.9µM*
Cc1[nH]c2ccccc2c1SCCNC(=O)c1ccccc1F	-8%
Cc1cc(CN(C)C(=O)CC(c2cccc(O)c2)c2ccccc2Cl)n[nH]1 (stereo unspecified)	-12%
C[C@H](C(=O)N1Cc2ccccc2CC2(CCN(Cc3ccncc3)C2)C1)c1ccccc1 (stereo partly specified)	10µM*
Cc1ccc2c(CNCc3cccc(Cl)c3)c(C(=O)O)n(Cc3ccc(F)cc3Cl)c2c1	34%
O=C1CCC2(CCN(C/C=C/c3ccccc3)CC2)CN1CCCn1ccnc1	10µM*
CCOc1ccccc1NC(=O)c1cc(S(=O)(=O)NC2CCCC2)ccc1F	i
COc1ccc(-c2cc(N3CCC(NC(=O)c4ccc(Cl)cc4OC)CC3)n[nH]2)cc1	i
CN(C)C(=O)c1cccn2nccc12	26%[44.1 µM]
O=C(c1ccc(F)cc1)N1CCc2nc(-c3ccc(Cl)cc3)nc(-c3ccccc3)c2C1	i
O=C(c1ccc(F)c(F)c1)N1CCC[C@H]1c1nc(-c2ccccc2Cl)no1	-26%
COc1ccccc1-c1[nH]nc2ncc(C(=O)N(C)c3ccccc3)nc12	-22%[44.1 µM]
Cc1cc(C(=O)N2CCN(C(=O)N3CC4CC(C3)[C@H]3CCCC(=O)N3C4)CC2)n(C)n1 (stereo partly specified)	18%
Cc1cccc(CCNC(=O)[C@@H]2C[C@@H](O)CN2C2CCNCC2)c1	-13%
COc1ccc(NC(=O)c2c(NC(=O)c3cccc(C)c3)sc3c2CCC3)cc1	-10%
Cc1ccc(C(=O)N2CCC3(CC2)C(=O)Nc2ccccc23)cc1	47%
COc1ccc(CNC(=O)C2CCN(S(=O)(=O)c3cccc(-c4noc(C)n4)c3)CC2)cc1	i
COCCN1C(=O)c2ccccc2C(C(=O)Nc2cc(C)ccc2OC)C12CCCCC2 (stereo unspecified)	10µM*
SMILES	Pf Dd2 inh
CC(=O)N1c2ccc(S(=O)(=O)NCC3CCC(C(=O)Nc4ccc(C)c(C)c4)CC3)cc2CC1C (stereo unspecified)	-20%
CC(C)NC(=O)N(C1CC1)C1CCOC2(CCN(C(=O)Cc3ccccc3)CC2)C1 (stereo unspecified)	i
CN1CCN(Cc2nc(C3(O)CCN(Cc4ccc(C(F)(F)F)cc4)CC3)cs2)CC1	i
Cc1ccccc1S(=O)(=O)N1CCCC(CCC(=O)Nc2cccc(Cl)c2)C1 (stereo unspecified)	13µM*
COc1ccc(-c2c3c(=O)n(C)c(=O)n(C)c3c3c(-c4cccc(C)c4)nc4ccccc4n23)cc1	40%
COc1ccccc1C(=O)CC1(O)C(=O)N(CC(N)=O)c2ccccc21 (stereo unspecified)	20%
COC[C@H]1CCCN1C(=O)CC[C@@H]1CNC(=O)[C@@H]2C[C@H](NCc3ccc(N(C)C)cc3)CN12	24%
COc1ccc(C(=O)Nc2ccc(-c3noc([C@@H]4CCCN4Cc4ccccc4C)n3)cn2)cc1	-20%
Cc1ccc(C2Cn3nnc(C(=O)N4CCN(C(=O)c5cccc(F)c5)CC4)c3CO2)cc1 (stereo unspecified)	-10%
Cc1ccc(Cn2cc(C(=O)c3ccc4c(c3)OCO4)c(=O)c3cc(C)ccc32)cc1	10µM*
CCC(C)NC(=O)c1sc2nc(C)c(C(=O)Nc3ccc(Cl)cc3)c(-c3ccc(Br)cc3)c2c1N (stereo unspecified)	18%
COc1ccc(Cl)cc1-c1ccc2c(c1)C(=O)N1C[C@@H](NS(=O)(=O)c3ccc(F)cc3)C[C@H]1C(=O)N2	7.1µM*
CCCCN(CC)C(=O)Cn1ccn2nc3c(c2c1=O)CCCC3	i
O=C(c1cccc(F)c1)N1CCC(Oc2ccccc2-c2nc(C3CCOCC3)no2)C1 (stereo unspecified)	-2%
O=C(C1CC1)N1CC(Oc2ccc(-c3noc(C4CCOCC4)n3)cc2)C1	i
O=C(Nc1ccc(F)c(Cl)c1)N(Cc1ccc2c(c1)OCO2)C1CCN(Cc2ccccc2)CC1	8.9µM*
COCCN1C(=O)c2ccccc2C(C(=O)Nc2ccc(NC(C)=O)cc2)C12CCCCC2 (stereo unspecified)	-19%
CCN1CCN(CCNC(=O)CCC[C@H]2NC[C@@H]3C[C@H]2CN(Cc2ccccc2)C3)CC1	-23%
CC(C)C[C@@H]1N[C@H](C(=O)NC2CCCC2)Cc2c[nH]c3cccc1c23	13µM*
COc1ccc(-c2nn3c(-c4ccccc4C)nnc3c3ccccc23)cc1	11µM*
COC(=O)c1cccc(NC(=S)N[C@H]2CO[C@H]3[C@@H]2OC[C@@H]3n2cc(CC3CCCCC3)nn2)c1	i
CCOc1ccccc1NC(=O)C1CC(=O)N(c2n[nH]c3ccccc23)C1 (stereo unspecified)	-14%
